Assay results from ChEMBL document CHEMBL4513216, “Probing the Open Global Health Chemical Diversity Library for Multistage-Active Starting Points for Next-Generation Antimalarials” (ACS Infect Dis, 2020).
In all, about 68,000 compounds went through this assay and about 2,700 (4%) showed an effect of 50% or more. What follows is part of a selection rich in strong results, with near analogues and random picks from the rest.

tested on: Plasmodium berghei; test: Screen against P. berghei liver stage (PbLuc), transformed with Luciferase, at 2uM; type: functional, HepG2; conditions: tested at 2 uM

Structure (SMILES)	INHIBITION
Cn1nc(COc2cncnc2)c2c1CCN(Cc1ccco1)C2	8.36%
COc1cccc(CN(C)Cc2cccc(C#N)c2)c1OC	3.3%
CCC(CO)N(Cc1ccc(C(=O)O)cc1)Cc1ccsc1 (stereo not given)	2.17%
CN1CCN(Cc2cn3c(n2)CN(C2CCOCC2)CC3)CC1	20.01%
CCN1C[C@H]2CCN(C(C)=O)CC[C@H]2S1(=O)=O	59.49%
O=C(c1cc(-c2ccco2)nc2c(Cl)cccc12)N1CC[C@H]2CNC[C@H]21	53.98%
COCCN(Cc1ccc(C)o1)C(=O)Nc1ncc(C)s1	62.51%
c1csc(-c2noc(CCCNC3CCc4ncnn4C3)n2)c1 (stereo not given)	-15.69%
CCOCCN1CCN(Cc2cccc(C(=O)N(C)C)c2)CC1	10.62%
O=C(c1cccc(S(=O)(=O)NCCc2ccccn2)c1)N1CCOCC1	6.84%
Cc1cc(CN2CC[C@H]3C[C@H](c4nc(C5CC5)cs4)O[C@@H]3C2)no1	35.84%
c1cc(-c2cnc(C3CCNCC3)cn2)n[nH]1	66.18%
COC(=O)CN(C(=O)C(C)c1c(F)cccc1F)c1cccc(C)n1 (stereo not given)	-23.76%
Cc1cc(C)cc(C(=O)Nc2cccc(CN3CCCC3C(N)=O)c2)c1 (stereo not given)	57.01%
CN(C)c1ncccc1CNC(=O)N(Cc1ccccc1F)C1CC1	-20.35%
COc1cnc(CSc2nnc(C)s2)cc1OCC(=O)NC1CCCC1	-8.85%
Cc1nn(C)c(N2CCOCC2)c1CNCc1ccnc(N(C)C)c1	17.11%
COc1ccc(C)cc1-n1cnnc1C1CC(=O)N(C)C1 (stereo not given)	43.57%

Structure (SMILES)	INHIBITION
CC(C)c1ccc(OCCC(=O)N2CCCC(C(N)=O)C2)cc1 (stereo not given)	52.47%
Cc1cc(C)n(C2=NC(NCCCO)c3c(sc4c3CCCC4)N2)n1 (stereo not given)	30.54%
Cc1ccnc(SCC(=O)Nc2csc3nc(=O)c(C)nn23)n1	35.42%
Cn1cc(C(=O)N[C@@H]2CN(Cc3ccoc3)[C@@H]3CCCO[C@@H]32)cn1	-6.61%
CCCS(=O)(=O)CC(=O)Nc1ccsc1	22%
OC1(CNc2ccccc2)CCNCC1	51.61%
Cc1ccc(C(=O)N2CCC3(CCN(c4ccsc4)C3=O)C2)cn1 (stereo not given)	52.66%
CC1(CO)COC(Cc2ccc(Cl)cc2)=N1 (stereo not given)	-6.98%
O=C(NCCCO)C1(N2CCCCC2)Cc2ccccc2C1	-118.83%
Cc1ccn(CCC(=O)NCc2ccc(C)o2)n1	19.49%
O=C(O)c1ccccc1-n1cnc(CN2CCc3ccccc32)c1	-26.26%
Cc1nc(C)n(CC2CCCN2CC(=O)NCCC2=CCCCC2)n1 (stereo not given)	24.17%
CCC(C)c1noc(C2CCN(C(=O)c3cccnc3)CC2)n1 (stereo not given)	-59.73%
Cc1nc(C)n(C2CCCN(C(=O)c3csc(C)n3)C2)n1 (stereo not given)	-47.87%
COC(=O)c1sc2cccc(F)c2c1CNC(=O)C1CCOC1 (stereo not given)	33.02%
O=C(NCC1CC1)[C@H]1C[C@H]2OCC[C@H]2N(Cc2ccsc2)C1	-12.09%
Cc1cccc(S(=O)(=O)N2CSCC2C(=O)NC(C)(C)C)c1 (stereo not given)	55.18%
